Data from PubChem BioAssay.
Entries with a potency or affinity are not part of this list. Results filed as inconclusive are left out. The source made the active and inactive calls. How the calls were made is not given here.

assay: general cell-killing toxicity readout – plate reader, dry powder samples, cytotoxicity control for PAX8 inhibitor project, dose response (AID 743021); details: cell line, non-specific cytotoxicity counter-screen; series mostly up to 35 µM

Compound	outcome
CCCCn1cnc2c(c(-c3ccccc3)c(-c3ccccc3)n2Cc2ccco2)c1=N	inactive
O=C(N/N=C/c1ccc(O)cc1)c1[nH]c2ccc(Br)cc2c1-c1ccccc1	inactive
COc1cccc(/C=N/NC(=O)c2ccc(N3CCCC3=O)cc2)c1	inactive
Cc1ccc(S(=O)(=O)c2nc(S(=O)(=O)c3ccccc3)sc2N2CCN(C)CC2)cc1	inactive
C[C@H]1CCCCO[C@@H](CN(C)Cc2ccc(C(F)(F)F)cc2)[C@@H](C)CN([C@@H](C)CO)C(=O)c2cc(NS(=O)(=O)c3ccc(Cl)cc3)ccc2O1	inactive
N#Cc1ccc(NC(=O)COC(=O)C2CCC2)cc1	inactive
O=C(Nc1ccc(F)cc1)c1nc(S(=O)(=O)Cc2ccccc2)ncc1Cl	inactive
CC(C)=CCC/C(C)=C/CNC(=O)C[C@H]1C[C@H](C(=O)N2CCOCC2)[C@@]2(C)c3[nH]c4ccc(Cl)cc4c3CCN2C1=O	inactive
Cc1ccc(C)c(N2CCN(C(=O)CCCCCn3c(=S)[nH]c4ccc(N5CCOCC5)cc4c3=O)CC2)c1	inactive
COc1ccc(-c2ccc3c(c2)[C@H]2[C@H](CCN2S(=O)(=O)c2ccc(OC)cc2)[C@H](CO)N3C)cc1	inactive
Oc1ccc(C[C@H]2CNC(=S)N2CC2CCCN2C[C@H](Cc2ccccc2)N2C[C@H](Cc3ccc(O)cc3)N(CCc3ccccc3)C2=S)cc1 (some centres undefined)	inactive
Oc1ccc(/C=N\Nc2cc(N3CCOCC3)nc(N3CCOCC3)n2)c(O)c1	inactive
O=C(Nc1ccc(Cl)cc1)Nc1ccc(N2CCCC2)c(S(=O)(=O)Nc2ccccc2Cl)c1	inactive
C[C@H](CO)N1C[C@H](C)[C@@H](CN(C)Cc2ccncc2)Oc2ccc(NC(=O)Nc3ccc(C(F)(F)F)cc3)cc2CC1=O	inactive
O=C(C[C@@H]1C[C@H]2c3cc(NS(=O)(=O)c4ccc(F)cc4)ccc3O[C@H]2[C@@H](CO)O1)NCc1ccc(Oc2ccccc2)cc1	inactive
FC(F)(F)c1nnc2c(Sc3ccc(Cl)cc3)nc3ccccc3n12	inactive
C[C@@H]1CCCCO[C@@H](CN(C)Cc2ccc3c(c2)OCO3)[C@H](C)CN([C@@H](C)CO)C(=O)c2cc(NC(=O)Nc3ccc(C(F)(F)F)cc3)ccc2O1	inactive

Compound	outcome
CN(C)N=Nc1nc[nH]c1C(N)=O	inactive
COC(C(=O)C(O)C(C)O)C1Cc2cc3cc(OC4CC(OC5CC(O)C(O)C(C)O5)C(O)C(C)O4)c(C)c(O)c3c(O)c2C(=O)C1OC1CC(OC2CC(OC3CC(O)C(OC)C(C)O3)C(O)C(C)O2)C(O)C(C)O1 (centres undefined)	inactive
O=C(NCC1CCCO1)C(=Cc1cccc([N+](=O)[O-])c1)C(=O)NCC1CCCO1 (centres undefined)	inactive
Cc1ccc(S(=O)(=O)CCC(=O)c2ccc(O)cc2O)cc1	inactive
O=C(Nc1nc(-c2cccs2)c(-c2cccs2)s1)C1(c2ccccc2)CC1	inactive
Cc1cccc(NC(=O)CC23CC4CC(C2)CC(n2nnc(C)n2)(C4)C3)c1	inactive
Cc1ccc(S(=O)(=O)Nc2ccc3c(c2)C(=O)N([C@H](C)CO)C[C@H](C)[C@@H](CN(C)S(=O)(=O)c2ccc(C)cc2)OCCCC[C@H](C)O3)cc1	inactive
CCCCNC(=O)C(Sc1ccccc1)c1ccccc1 (centres undefined)	inactive
O=C1/C(=C\c2ccc(Cl)c(Cl)c2)CN(C(=O)CCN2CCOCC2)C/C1=C/c1ccc(Cl)c(Cl)c1	inactive
C[C@H](CO)N1C[C@H](C)[C@H](CN(C)S(=O)(=O)c2cccc(F)c2)OCc2ccccc2-c2c(n(C)c3ccccc23)C1=O	inactive
CCOC(=O)Nc1ccc2c(c1)N(C(=O)CCCl)c1ccccc1[S@]2=O	inactive
COc1ccc(NC(=O)C(Sc2nnc(-c3ccncc3)n2-c2ccccc2C)c2ccccc2)cc1Cl (centres undefined)	inactive
CC(C)c1ccc(/C=C(\c2nc3ccccc3[nH]2)S(=O)(=O)c2ccccc2)cc1	inactive
Cn1nnnc1Sc1ncnc2scc(-c3cccc(C(F)(F)F)c3)c12	inactive
CC(=O)c1cccc(-c2csc3ncnc(Sc4nnnn4C)c23)c1	inactive
CCCCn1nc(C(=O)Nc2cc(C(F)(F)F)ccc2N2CCOCC2)ccc1=O	inactive
C=CC[C@H](CC(=O)N(CCO)Cc1ccccc1)C(=O)N[C@@H](COC(=O)[C@H](CC=C)CC(=O)OC(C)(C)C)Cc1c[nH]c2ccccc12	inactive
